The text below walks through data of PubChem BioAssay.

Usually inhibition stands for the drop in the measured response relative to a control, in per cent. By remaining activity is commonly meant the signal under treatment as a percentage of the control signal.

Assay [1] is described as follows: stimulators of insulin release from INS-1E, primary screen, cell-based, 5 mM glucose, NPC library (AID 1117329;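 active means compound raises insulin release from rat beta cells at 5 mM glucose, no numeric limit stated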). The conditions noted are these: rat INS-1E insulin secretion, at 10 µM, stronger effect = higher value.
The nature of assay [2]: growth inhibition of GSK3B-pretreated HCT116 cells – cell-based, CellTiter-Glo, 0.2 to 20 µM (AID 1117336). As to conditions: HCT116 viability after GSK3B inhibitor, at 20 µM, stronger effect = higher value.
Assay [3] can be described thus: inhibition of endothelial tube formation, primary screen, imaging, VEGF stimulated, CD31 staining, tube area, NPC library (AID 1117340;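 active means compound that reduces growth-factor-driven endothelial tube area in a mixed cell culture, no cutoff stated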). The conditions noted are these: VEGF-stimulated ADSC/ECFC co-culture, at 10 µM, stronger effect = higher value.
The nature of assay [4]: glucagon-like peptide 1 release enhancers, primary assay, NCI-H716 cell line, NPC library (AID 1117341;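 active means compound raises GLP1 secretion from the human gut endocrine cells, with no numeric limit stated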). The conditions noted are these: NCI-H716 cells, at 10 µM, stronger effect = higher value.
Assay [5] can be described thus: HCT116 colon cancer cell growth inhibition, primary screen, CellTiter-Glo luminescence, NPC library (AID 1117342;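 active means compounds that lower survival of HCT116 colon cancer cells in the luminescence readout, no numeric limit stated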). The conditions noted are these: at 20 µM (top of the series).
Assay [6] in a line: CellTiter-Glo luminescent readout of SW480 viability loss, NPC library primary (AID 1117343;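 active means compounds that lower viability of the colon cancer cells in the luminescence readout, with no numeric limit stated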). As to conditions: CellTiter-Glo luminescence; at 20 µM (top of the series). For orientation: In ATP-based viability assays light output follows the ATP content of the culture.
Assay [7] in a line: decreased DLD-1 cellular survival, CellTiter-Glo luminescent readout, NPC compound collection, primary HTS (AID 1117346;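 active means compounds that lower survival of DLD-1 colon cancer cells in the luminescence readout, no cutoff given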). As to conditions: DLD-1 viability, CellTiter-Glo luminescence; at 20 µM (top of the series).
The target of assay [8] is 6-phosphogluconate dehydrogenase, decarboxylating (Homo sapiens) (UniProt P52209). Description: 6PGD enzyme inhibitors, primary screen, biochemical, human, recombinant enzyme, NADPH absorbance (AID 1159550;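 active means at least 20% inhibition of 6-phosphogluconate dehydrogenase activity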). The conditions noted are these: recombinant 6PGD, NADPH absorbance 341 nm; at 10 µM; stronger effect = higher value.
The nature of assay [9]: differential killing of epithelial or mesenchymal cells, primary screen, imaging, PC-3E GFP, TEM4-18 mCherry, co-culture (AID 1345086;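 active means compounds killing one labelled cell type while sparing the other, by normalised counts and ratio limits, not self-fluorescent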;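 on all read-outs here: cells exposed to compound for 72 h before imaging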;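 on red/green cell ratio (normalised): normalised mesenchymal count divided by normalised epithelial count so high means epithelial killing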). As to conditions: imaging cell counts, at 1 µM; for red/green cell ratio (normalised): actives lie on both sides, counts scaled to control wells, 1 = unselective.
In assay [10] the test system is Aerobactin synthetase IucA (Klebsiella pneumoniae). Description: IucA aerobactin synthetase inhibitors, biochemical, Tocris library, absorbance (AID 1345561; call rule not given here;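 further: 100% = enzyme without compound and 0% = no enzyme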). As to conditions: purified IucA enzyme assay, absorbance (OD) read-out; stronger effect = lower value;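 tested at 8 µM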.
Assay [11] can be described thus: growth inhibition of DIPG glioma cells, dose response, cell-based, SU-DIPG-XVII, MIPE5.0, CellTiter-Glo, qHTS (AID 1347060; cut-off not given, nearly all actives have AC50 up to about 26 µM). The conditions noted are these: SU-DIPG-XVII viability, CellTiter-Glo ATP luminescence.
Assay [12] is described as follows: growth inhibition of DIPG glioma cells, dose response, cell-based, SU-DIPG-XIII, MIPE4.0, CellTiter-Glo, qHTS (AID 1347061; cut-off not given, nearly all actives have AC50 up to about 37 µM;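 further: cells exposed to compound for 48 hours before readout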). The conditions noted are these: SU-DIPG-XIII viability, CellTiter-Glo ATP luminescence.
A short description of assay [13]: growth inhibition of DIPG glioma cells, dose response, cell-based, JHH-DIPG-1, MIPE4.0, CellTiter-Glo, qHTS (AID 1347062; cut-off not given, nearly all actives have AC50 up to about 27 µM). As to conditions: JHH-DIPG-1 viability, CellTiter-Glo ATP luminescence.
Assay [14] in a line: growth inhibition of DIPG glioma cells, dose response, cell-based, SU-DIPG-IV, MIPE4.0, CellTiter-Glo, qHTS (AID 1347063; cut-off not given, nearly all actives have AC50 up to about 30 µM;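 further: compound exposure lasted 48 hours before the viability readout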). As to conditions: SU-DIPG-IV viability, CellTiter-Glo ATP luminescence.
A short description of assay [15]: growth inhibition of DIPG glioma cells, dose response, cell-based, SU-DIPG-XIII, MIPE5.0, CellTiter-Glo, qHTS (AID 1347064; cut-off not given, nearly all actives have AC50 up to about 23 µM). The conditions noted are these: SU-DIPG-XIII viability, CellTiter-Glo ATP luminescence.
The mark [16] stands for this setting: measured here: epithelial PC-3E GFP cell survival.
The mark [17] stands for this setting: measured here: mesenchymal TEM4-18 mCherry cell survival.

Records with an inconclusive call do not appear. Calls of active or inactive are those of the source.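 How the source made its calls, unless noted: active means compounds lowering colon cancer cell viability after pretreatment blocking the GSK3B kinase; inactive means the rest.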

6-phosphogluconate dehydrogenase, decarboxylating (Homo sapiens), sequence (P52209 whole entry, looked up): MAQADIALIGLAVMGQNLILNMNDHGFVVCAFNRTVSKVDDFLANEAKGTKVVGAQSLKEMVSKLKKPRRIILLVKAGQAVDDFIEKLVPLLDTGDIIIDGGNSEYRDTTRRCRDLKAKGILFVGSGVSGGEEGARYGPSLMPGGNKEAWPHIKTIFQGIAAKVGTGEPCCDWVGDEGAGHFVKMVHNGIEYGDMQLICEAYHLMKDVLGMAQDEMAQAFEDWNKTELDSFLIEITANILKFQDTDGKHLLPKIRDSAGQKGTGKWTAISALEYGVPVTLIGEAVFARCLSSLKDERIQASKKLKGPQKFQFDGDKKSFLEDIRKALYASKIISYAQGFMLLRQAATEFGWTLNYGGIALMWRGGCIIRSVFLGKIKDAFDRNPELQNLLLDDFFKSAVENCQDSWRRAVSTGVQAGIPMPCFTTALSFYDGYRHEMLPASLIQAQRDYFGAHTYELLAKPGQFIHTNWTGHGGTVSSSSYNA

`O=C1CCc2cc(OCCCCc3nnnn3C3CCCCC3)ccc2N1`: the insulin secretion stimulation in assay [1] was -1.5% (inactive). For the same compound, the viability decrease in assay [2] was -19.3% (inactive). The tube area decrease in assay [3] was 0.2% (inactive). Further, the GLP1 secretion stimulation in assay [4] is -1.1% (inactive). In [5], the inhibition of viability is -0.27% (inactive). Further, the viability decrease (inhibition) in assay [6] is 36.4% (inactive); in assay [7], -12.1% (inactive). Also, the inhibition in assay [8] is 1.01% (inactive). Moreover, the red/green cell ratio (normalised) in assay [9] is 1.09 (inactive). In addition, the normalised cell number was determined as 0.86 in [9] (setting [16]) and 0.94 in assay [9] (setting [17]). Besides, the remaining activity in [10] is 118% (inactive). Moreover, the result in [11], in assay [12], in assay [13], in assay [14] and in assay [15] was inactive.
For `CCN(CC)CCOCCOC(=O)C1(c2ccccc2)CCCC1`, the insulin secretion stimulation in assay [1] is 60% (active). In assay [2], the viability decrease is 19.3% (inactive). In addition, in [3], the tube area decrease is -3.1% (inactive). Moreover, the GLP1 secretion stimulation in assay [4] is 5.7% (inactive). Further, the inhibition of viability in [5] was 56.4% (active). Moreover, the viability decrease (inhibition) is 20.6% (inactive) in assay [6] and 62.5% (active) in [7]. Besides, the inhibition in assay [8] was 1.3% (inactive). The red/green cell ratio (normalised) in assay [9] is 1.27 (inactive). The normalised cell number amounted to 1 in assay [9] (setting [16]) and 1.28 in [9] (setting [17]). The remaining activity in assay [10] is 92.5% (inactive).
`CC(C)NCC(O)c1ccc2ccccc2c1` (configuration not stated): the insulin secretion stimulation in assay [1] was 9.8% (inactive). Also, the viability decrease in assay [2] was 6.6% (inactive). Moreover, the tube area decrease in assay [3] is -11.2% (inactive). For the same compound, the GLP1 secretion stimulation in assay [4] is 1.5% (inactive). For the same compound, the inhibition of viability in assay [5] is 26.4% (inactive). For the same compound, the viability decrease (inhibition) in [6] was 20.9% (inactive); in assay [7], 19.4% (inactive). Further, the inhibition in assay [8] is 8.21% (inactive). Besides, the red/green cell ratio (normalised) in assay [9] was 1.02 (inactive). For the same compound, the normalised cell number was 1.05 in [9] (setting [16]) and 1.07 in [9] (setting [17]). Also, the remaining activity in assay [10] was 94.1% (inactive).
Take `CS(=O)(=O)Nc1ccc([N+](=O)[O-])cc1Oc1ccccc1`: the insulin secretion stimulation in assay [1] is 0.6% (inactive). In addition, the viability decrease in assay [2] is 7.2% (inactive). Further, in assay [3], the tube area decrease is 11.6% (inactive). Also, the GLP1 secretion stimulation in assay [4] is 0.1% (inactive). For the same compound, the inhibition of viability in assay [5] is 15% (inactive). For the same compound, the viability decrease (inhibition) in [6] is 10.5% (inactive); in assay [7], 17.8% (inactive). Moreover, the inhibition in [8] was 11.1% (inactive). Besides, the red/green cell ratio (normalised) in [9] was 0.96 (inactive). Moreover, the normalised cell number worked out at 1.05 in assay [9] (setting [16]) and 1.01 in assay [9] (setting [17]). Moreover, the remaining activity in assay [10] is 111% (inactive). The call in assay [11], in assay [12], in assay [13] and in assay [15] was inactive.
In the case of `Cc1cc(NC(=O)C2=C(O)c3ccccc3S(=O)(=O)N2C)no1`, the insulin secretion stimulation in assay [1] was -1.3% (inactive). For the same compound, the viability decrease in [2] is -24.5% (inactive). Besides, in [3], the tube area decrease is 14.8% (inactive). Besides, in assay [4], the GLP1 secretion stimulation was -2.4% (inactive). In assay [5], the inhibition of viability was 4.6% (inactive). For the same compound, the figures for the viability decrease (inhibition) in assay [6] and in assay [7] were -6% (inactive) and -7.2% (inactive), respectively. Also, the inhibition in assay [8] is 0.485% (inactive). Besides, in [9], the red/green cell ratio (normalised) is 0.87 (inactive). The normalised cell number in assay [9] (setting [16]) was determined as 0.97; in assay [9] (setting [17]) it was 0.84.
Consider `CSc1ccc2c(c1)C(N1CCN(C)CC1)Cc1ccccc1S2` (configuration not stated), for which, in assay [1], the insulin secretion stimulation was 30.7% (active). For the same compound, in assay [2], the viability decrease was 111% (active). The tube area decrease in assay [3] is 61.8% (active). Also, in assay [4], the GLP1 secretion stimulation was 19.2% (inactive). The inhibition of viability in assay [5] was 113% (active). The viability decrease (inhibition) is 132% (active) in assay [6] and 102% (active) in assay [7]. The inhibition in [8] is -11.1% (inactive). In addition, the red/green cell ratio (normalised) in assay [9] is 1.1 (inactive). The values for the normalised cell number in assay [9] (setting [16]) and in assay [9] (setting [17]) were 0.72 and 0.79, respectively. Further, the remaining activity in assay [10] was 107% (inactive).
Turning to `Cc1nc2sccn2c(=O)c1CCN1CCC(=C(c2ccc(F)cc2)c2ccc(F)cc2)CC1`, the insulin secretion stimulation in [1] is 2% (inactive). Besides, the viability decrease in assay [2] is 86.2% (active). Besides, in assay [3], the tube area decrease was 28.7% (inactive). The GLP1 secretion stimulation in [4] is 10.9% (inactive). For the same compound, the inhibition of viability in [5] is 90.6% (active). In addition, the viability decrease (inhibition) was 133% (active) in assay [6] and 105% (active) in assay [7]. In addition, in assay [8], the inhibition is 13.5% (inactive). In addition, in assay [9], the red/green cell ratio (normalised) is 1.18 (inactive). Moreover, the values for the normalised cell number in assay [9] (setting [16]) and in [9] (setting [17]) were 1.16 and 1.38, respectively. For the same compound, the remaining activity in assay [10] is 122% (inactive).
